Screening data deposited in PubChem by National Center for Advancing Translational Sciences (NCATS).
A selection: hits, their analogues and other compounds. The true share with any hit is near 1.5%.
uPA surface inh = qHTS for Inhibitors of Cell Surface uPA Generation | cell surface uPA generation assay, qHTS | Potency, µM (top dose mostly 38.3 µM), for inactives: at the highest dose activity change, negative = inhibition, usual class: inhibitors | hit rate 0.31% among 330,000 | AID 540303, 2011; active means well fitted inhibition curve with a large enough effect; inconclusive means small, poorly fitted or top-dose-only effect; inactive means no such curve, though single readings can be large or run the other way; tested in mouse RAW 264.7 cells; further: potency means the concentration at half of the fitted maximal effect; on the % scale 0 is the no-effect control and ±100 the full control effect; nearly all actives have a fitted effect of over 55% in size
IL2 activator = qHTS of IL-2 Activators; IL-2 activation reporter assay, cell-based qHTS; stimulated with anti-CD3/CD4/CD28 beads; in transgenic mouse T cells; activation, % (series mostly up to about 46 µM); AID 652025, 2013; hit rate 0.065% among 360,000; in the data active means activation above about 50%; inconclusive means mostly about 30% to 49%; further: 0% is about no effect
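Readout: EGFP and DsRed signals by fluorescent plate cytometry. Unstimulated transgenic mouse T cells received compound 60 min before antibody-bead stimulation, then incubated 18 h at 37 degrees C.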
Nrf2 ARE act = qHTS of Nrf2 Activators. AREc32 ARE-luciferase reporter (MCF7-derived line), luminescence, 24 h. Potency, µM (top dose mostly 46.1 µM), for the others: at the highest dose activation, actives largely listed as activators. hit rate 0.31% among 410,000. AID 624171, 2012; further: potency means the concentration at half of the fitted maximal effect; % of control where 0% means no effect; nearly all actives have a fitted effect of over 65% in size
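Nrf2 activation is followed as ARE-luciferase induction in the AREc32 line after one day of compound treatment; luminescence is read with Steady-Glo.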
a7 integrin act = qHTS for Activators of Integrin-Mediated Alleviation for Muscular Dystrophy | hit rate 0.064% among 350,000 | Potency, µM (top dose mostly 38.3 µM), inactives show at the highest dose activation, hits mostly activators | alpha7betagal myoblasts, beta-gal FDG fluorescence, 48 h;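 further: potency means the concentration at half of the fitted maximal effect; 100% = response of the positive control SU9516; nearly all actives have a fitted effect of over 60% in size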
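Alpha7betagal+/- myoblasts (passage 13) were plated 16-24 hr, then exposed to compounds (1:260 dilution of DMSO stock) for 48 hours at 37C. After MPER lysis, β-galactosidase reporter activity was read as FDG fluorescence (ex 480/em 540) after 30 minutes.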
12-LOX inh = Primary qHTS assay for inhibitors of human arachidonate 12S-lipoxygenase (ALOX12): Round 2 | Polyunsaturated fatty acid lipoxygenase ALOX12 (Homo sapiens), P18054 | purified 12hLO, xylenol orange hydroperoxide absorbance | Potency, µM (highest dose often 108 µM), inactives show at the highest dose activity change, negative = inhibition, actives largely listed as inhibitors | hit rate 1.1% among 580,000 | AID 1671190, 2021; further: potency means the concentration at half of the fitted maximal effect; on the % scale 0 is the no-effect control and ±100 the full control effect
Target sequence (P18054 whole entry, looked up): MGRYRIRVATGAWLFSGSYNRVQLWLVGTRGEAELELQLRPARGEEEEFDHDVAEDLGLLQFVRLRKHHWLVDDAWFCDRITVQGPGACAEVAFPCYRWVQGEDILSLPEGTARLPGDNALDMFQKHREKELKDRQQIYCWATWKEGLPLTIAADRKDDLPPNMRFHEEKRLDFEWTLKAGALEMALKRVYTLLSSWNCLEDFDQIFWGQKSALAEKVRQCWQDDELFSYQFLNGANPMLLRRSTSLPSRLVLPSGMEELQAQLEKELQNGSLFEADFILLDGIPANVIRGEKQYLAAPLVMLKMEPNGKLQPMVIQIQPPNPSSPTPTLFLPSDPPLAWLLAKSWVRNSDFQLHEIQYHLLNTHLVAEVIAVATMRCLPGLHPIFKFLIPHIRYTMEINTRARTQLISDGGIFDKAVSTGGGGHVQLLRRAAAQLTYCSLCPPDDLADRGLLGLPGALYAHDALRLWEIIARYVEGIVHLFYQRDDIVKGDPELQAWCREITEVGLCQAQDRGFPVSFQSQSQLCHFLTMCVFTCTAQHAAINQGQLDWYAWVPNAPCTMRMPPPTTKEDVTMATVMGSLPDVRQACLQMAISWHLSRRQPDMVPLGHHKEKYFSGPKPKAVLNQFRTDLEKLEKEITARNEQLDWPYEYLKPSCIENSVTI
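Purified human 12hLO (150 nM final) in 25 mM Hepes, 0.01% Triton X-100, pH 7.0 was preincubated 15 min at room temperature with compound. Then 40 uM arachidonic acid was added, 30 min. Hydroperoxide was read by Fe-XO absorbance ratio 573/405 nm.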
Active calls of the source: *; ? = inconclusive; nt = not tested or not shown; ! = a repeat was not active; [ ] = another dose, or the depositor's remark. Unless noted, the call rests on the fitted dose curve; in most records, active means well fitted curve in the direction sought with a large enough effect; inconclusive means small, poorly fitted or top-dose-only effect, or another doubt; inactive means no such curve, though single readings can be large; an effect the other way counts as inactive or inconclusive.

SMILES	uPA surface inh	IL2 activator	Nrf2 ARE act	a7 integrin act	12-LOX inh
CCC(CC)NC(=O)[C@H]1CCC[C@H]1NC(=O)c1ccc(OC)cc1	nt	nt	nt	nt	49%
Cc1c(OS(C)(=O)=O)ccc2c1O/C(=C\c1ccc3c(c1)OCO3)C2=O	nt	nt	nt	nt	-35%
CCCCS(=O)(=O)CCSCCO	nt	nt	nt	nt	4%
O=C(NCC(c1ccco1)N1CCc2ccccc2C1)c1ccc(Cl)cc1 (configuration not stated)	-14%	-1	0%	1%	14µM*
Cc1nc(S(=O)(=O)NC2CCCCC2)c(C#N)c(C)c1Cl	-5%	1	13µM*	-35%	-23%
CN1CCN([C@@H]2[C@H](O)[C@H](CO)O[C@@H]2CN(Cc2ccc(Cl)cc2)Cc2cccc(Cl)c2)CC1	nt	nt	nt	nt	14µM*
O=[S+]([O-])(Nc1ccccc1)c1ccc2c(c1)OCCN(Cc1ccc(F)cn1)C2	nt	nt	nt	nt	22%[176 µM]
COc1ccc(-c2cc3nc(C)cc(C)n3n2)cc1	-7%	1	26%	-1%	1%
O=C1S/C(=C\C=C\c2ccco2)C(=O)N1c1ccc(O)cc1	1%	3	?	-21%	40µM*
Cc1nc2ccccc2cc1C(=O)O	5%	0	0%	11%	7.9µM*!
Cc1ccc(C(=O)NC2CCN(c3cc(-c4cccs4)[nH]n3)C2)c(C)c1 (configuration not stated)	nt	nt	nt	nt	6%
Cc1cc(C)nc(NC(=O)c2ccc(Cl)cc2Cl)n1	5%	-3	0%	10µM*	15%
COc1ccc(C2=C(O)C(=O)N(Cc3ccc(C)cc3)C2c2ccc(F)cc2)cc1 (configuration not stated)	nt	nt	nt	nt	18µM*
Oc1cccc2ccc(/C=C/c3cccs3)nc12	nt	2	3.2µM*	-53%	?
CN(C)/C=C/C(=O)c1cnc(-c2ccc(Cl)cc2)s1	0%	1	2%	19%	32µM*
COc1ccc(N2CCN(C(=O)c3ccc4c(c3)NC(=O)C(CSCc3ccccc3F)N4)CC2)cc1 (configuration not stated)	nt	-2	-2%	7%	4.5µM*
CCOC(=O)CSC1=NC(=O)/C(=C\c2ccc(OC(C)=O)cc2)S1	nt	-2	12%	-13%[7.66 µM]	?
COC(=O)c1cc2c(c3c4ccccc4n(S(=O)(=O)c4ccc(OC)cc4)c13)C(=O)N(Cc1ccc(N(C)C)cc1)C2	nt	nt	nt	nt	-24%
COc1ccc(NC(=O)CSc2nc(O)cc(=O)n2-c2ccccc2OC)cc1	nt	0	0%	-15%[7.66 µM]	?
Cc1cccc(C)c1NC(=O)CN(C)CC(=O)NC(=O)NCC(F)(F)F	nt	nt	nt	nt	-3%
Nc1ncnc2c1ncn2[C@H]1C[C@H](O)[C@@H](CO)O1	5%	0	0%	35%	-14%
COc1cc(NS(=O)(=O)c2ccc(NC(=S)NC(=O)c3ccc(F)cc3)cc2)nc(OC)n1	1%	2	0%	25%	18µM*
CC(C)C1=NOC2(CCN(Cc3ccccc3)C2)C1 (configuration not stated)	nt	nt	nt	nt	3%[12.5 µM]
O=S(=O)(Cc1cccc(F)c1)Cc1cc(-c2ccccc2)on1	nt	nt	nt	nt	-29%
O=C(c1ccccc1)c1ccc(OCC(O)CNCc2ccc(Cl)cc2)cc1 (configuration not stated)	1%	-1	5%	-52%	7.1µM*
SMILES	uPA surface inh	IL2 activator	Nrf2 ARE act	a7 integrin act	12-LOX inh
Cc1cccc(N/N=C/c2ccncc2)c1	1%	-4	8%	16%	45µM*
O=C(c1ccc(Cl)cc1)c1oc2ccccc2c1CS(=O)c1ccc(Cl)cc1 (configuration not stated)	nt	-1	2%	16%	4.5µM*
COc1ccc(CN[C@H](C)c2onc(C)c2C(=O)O)cc1	nt	nt	nt	nt	28µM*
S=C(Nc1cccc2ccccc12)NC1CCCCC1	3%	0	4%	-23%	45µM*
O=C(Nc1nc(-c2ccc(Cl)cc2)cs1)c1cccnc1	4%	0	0%	-4%	?
O=C(Nc1ccc(F)cc1F)c1cc(Cl)sc1Cl	3%	-4	14µM*	-18%	-2%
O=C(c1cccc(F)c1)N1CCC2(CC1)NC(=O)N(c1ccccc1Cl)N2	nt	nt	nt	nt	1.3µM*
CCN1C(=NCCc2ccc([N+](=O)[O-])cc2)N[C@@H](c2ccccc2)[C@H](C(=O)OC)[C@H]1C	-3%	-3	3%	-13%	-22%
CCOc1ccccc1CNS(=O)(=O)c1ccc(-c2cnc(C3CC3)o2)cc1	0.28µM*	-1	5%	-3%	2%
COc1ccccc1NC(=S)NC1CCCC1	-8%	0	0%	-12%	?
Cc1nnnn1/C(=C\c1ccccc1)C(=O)OCC(=O)Nc1cccc(S(=O)(=O)N(C)C)c1	8.9µM*	0	6%	-21%	-29%
CCOc1ccccc1N1CCN(C(=O)c2cc3ccccc3cc2OC)CC1	3.5µM*	1	0%	0%	15%
Fc1cccc(Cc2c(-c3ccco3)nc3c4ccccc4ccn23)c1	nt	-1	5µM*	nt	0%
c1ccc(-c2nc(-c3ccc(-c4ccon4)s3)no2)cc1	2%	1	10%	?	239%
O=C(c1ccncc1F)N1C[C@@H](COCC2CC2)[C@H](c2ccncc2)C1	nt	nt	nt	nt	35%
O=C(Cc1csc(NC(=O)c2ccccc2)n1)NO	-14%	4	17%	-7%	-5%
Cc1ccc(/C=C/C(=O)NC2=NCCS2)cc1	10µM*	-2	3%	-25%	-8%
N#CC1=C(S)N(c2ccccc2)C(c2ccco2)NC1=O (configuration not stated)	-2%	2	0%	2%	?
O=c1cc(O)nc(SCc2ccccc2)n1-c1ccc(Cl)cc1	5%	-2	2%	?	45µM*
COc1ccccc1N(C)S(=O)(=O)c1ccc(C(=O)Nc2ccc(C(C)C)cc2)cc1	nt	nt	nt	nt	-7%
Cc1nnc(N2C(=O)C(O)=C(C(=O)c3ccco3)C2c2ccc(F)cc2)s1 (configuration not stated)	4%	-1	0%	15%	?
O=C(NNC(=S)NC(=O)c1ccc(F)cc1)c1ccc(Cl)cc1	nt	nt	nt	nt	18µM*
